Experimental data published in PubChem BioAssay AID1508600 (Functional Genomics Laboratory (NCATS/FGL), 2020).
In all, about 53,000 sequences went through this assay and about 3,700 (7%) were called active.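 The calls were made as follows: active = gene knockdowns whose robust z-score for IL-1 alpha signal is at least 2 or at most -2, so actives lie on both sides; inactive = the rest.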 The sample as a whole holds a higher share of actives than the screen did.

Test: Components of the Cytosolic LPS Sensing Pathway: Gene Identification via Genome-wide siRNA Screen
Settings: RAW264.7 macrophages, IL-1a HTRF, actives lie on both sides, screened at 100 nM (by protocol), cells primed 5 h with Pam3CSK4 first
Excerpt: Non-canonical inflammasome activation by cytosolic LPS is a critical component of the host response to Gram-negative bacterial infection, however we lack a comprehensive understanding of the cellular processes that control this pathway. Here we describe a genome-wide siRNA screen to identify genes regulating the mouse macrophage IL-1 alpha response to cytosolic LPS.
RAW264.7 cells were maintained in complete DMEM media, comprising DMEM with 4.5 g/L glucose, 10% FBS (Gemini Bio-Products, West Sacramento, CA), 2 mM Glutamine (Lonza) and 20 mM HEPES (Lonza), hereafter complete DMEM.
The RNAi screen was conducted in 384-well format using the Ambion Silencer Mouse Genome siRNA Library (#4391425), which consists of three unique, nonoverlapping, nonpooled siRNAs for each of 17,000 gene targets. siRNA reagents ([…]) were stamped into 384-well white flat-bottom microplates (Corning, 3570) using a Velocity11 VPrep liquid handling system (Agilent) integrated into a BioCel robotic platform (Agilent) in columns 1-22, leaving columns 23-24 empty for negative (Ambion, Negative control #1) and positive (mouse Casp4) controls, respectively. The median value of each plate's negative control column was used to normalize sample wells, and the positive control was used to assess transfection efficiency and assay performance.
Lipofectamine RNAiMAX Transfection Reagent ([…]; Invitrogen) was added in […] serum-free, antibiotic-free media to plate wells using a Thermo Scientific Matrix WellMate and Microplate Stacker. Plates were incubated for 45 min at room temperature to allow for the sufficient formation of siRNA-lipid complexes. Cells were seeded at a density of 1x10^4 cells per well in 20 microL media containing 20% (vol/vol) FBS without antibiotics. The final concentration of siRNA in each well was 100 nM. Cells were cultured for 48h at 37 degrees C in 5% CO2 before addition of […] of TLR ligand Pam3CSK4 for 5 hours. The medium was then removed, replaced with […] growth media and cell were transfected with […] of LipidA and TransIT-TKO (Mirus) for 24 hour. At the end of the LipidA treatment, […] of supernatant was transferred to a 384 Greiner Bio-one non-binding low volume plate and […] of IL-1a HTRF reagent (Cisbio, 62MIL1APEH) was added and incubated at room temperature overnight. The plates were read on an EnVision plate reader (PerkinElmer). Cell viability was measured by adding 20ul Cell Titer Glo to the original plate and running a luminescence read on the EnVision. The quantified IL-1a signal for each siRNA gene-targeted well was divided by the median of the negative control wells and multiplied by 100 to achieve a negative control normalized value for each well/siRNA. This normalized value was then used to generate a robust z-score by first taking the log of each value and then by subtracting the median and dividing by the […].

Which z-score does the source give for GGCUUUUUGUCUAACAAGUTT against Trappc13 here?
The z-score was 0.23 (inactive).

With GCUGACUCCGUGUUUUUAATT against Arhgef18 as the sequence, how does the z-score read?
Its z-score is -0.539 (inactive).

Which z-score does the source give for GGCUGUCUUGUCCAAAUGUTT against Olfr1357 here?
Its z-score is -2.9 (active).

With GCUUCAGGUCAGUCUCUUCTT against Olfr1042 as the sequence, how does the z-score read?
The z-score was 0.969 (inactive).

Which z-score does the source give for GGCGGAAAAAAAAGUAAUATT against Crebzf here?
Its z-score is 0.926 (inactive).

For CCCUAAUAAAUUCCAAAUCTT against H2-Ke6, which z-score is on record?
The z-score was 1.81 (inactive).

Which z-score does the source give for GGAAAAUCGGUUAUCAUAATT against Pde7a here?
Its z-score is -0.684 (inactive).

With GCAGUACAUAGGACAAUACTT against Ccdc97 as the sequence, how does the z-score read?
The z-score was 0.0835 (inactive).

With GGAGACUCCUAAGAAGCAGTT against Cc2d1a as the sequence, how does the z-score read?
Its z-score is 0.445 (inactive).

For GCAAUGAGGAGUAUAUGUATT against Rfx5, which z-score is on record?
The z-score was 2.89 (active).

Which z-score does the source give for GCAGGUUCACAAUGGAUUATT against Lrrc25 here?
Its z-score is 0.108 (inactive).

For GGUGUCCCUUAAUGUGUCCTT against Heg1, which z-score is on record?
Its z-score is 0.671 (inactive).

Which z-score does the source give for GCUGUCGUUGAAGGCAUUGTT against Olfr317 here?
Its z-score is -0.828 (inactive).

For CCCUAACUUAAUAAAACCUTT against Triobp, which z-score is on record?
Its z-score is -2.41 (active).

Which z-score does the source give for GCCCAAGCUUUUAUCAAGATT against Frmd4b here?
The z-score was 1.48 (inactive).

With CCACAGCCAAAUGCACAAGTT against Platr26 as the sequence, how does the z-score read?
Its z-score is 0.31 (inactive).

With GCCAUUAAGGAAAUGUUCUTT against Olfr426 as the sequence, how does the z-score read?
The z-score was -0.969 (inactive).

With CGAAUACUACGCCAAGAUUTT against Abca2 as the sequence, how does the z-score read?
Its z-score is -0.867 (inactive).

With GGAGUACAGCAUCUCAGCATT against Cacng1 as the sequence, how does the z-score read?
Its z-score is -2.17 (active).

Which z-score does the source give for GUUUUUGCUAUGGCUCGUATT against H3c1 here?
Its z-score is 0.92 (inactive).

Which z-score does the source give for CCACUUUCAGAAACAUUACTT against A2ml1 here?
The z-score was -1.01 (inactive).

With GGCUAAAUUCUACUUGAUATT against Ppfibp1 as the sequence, how does the z-score read?
The z-score was -1.89 (inactive).

For GGAAACUUCUUCCCGGUUGTT against Gsdmc, which z-score is on record?
Its z-score is 1.16 (inactive).

With GCUCAUUCUCAAAGGCUUATT against Rdh12 as the sequence, how does the z-score read?
The z-score was 0.659 (inactive).

With GGGACUUAUGUCCAGGAAGTT against Agap3 as the sequence, how does the z-score read?
Its z-score is -1.09 (inactive).

For GCUCUUAUCAGCAUGUAUATT against Birc6, which z-score is on record?
Its z-score is 1.7 (inactive).

Which z-score does the source give for GCUAAACUCGCUCAAUCUGTT against Cd14 here?
Its z-score is 0.537 (inactive).

Which z-score does the source give for GGUGGACAAGAUGAUGGAATT against Gps2 here?
The z-score was 1.92 (inactive).

With GGUCCUUUCCCAUAACCUGTT against Swap70 as the sequence, how does the z-score read?
The z-score was -0.922 (inactive).

For GGAGAAAGGUGGUUUGGUATT against Sap30bp, which z-score is on record?
The z-score was -2.85 (active).

With GGCUUUAACAUCAAAGCAATT against Mgarp as the sequence, how does the z-score read?
Its z-score is 0.0459 (inactive).

With GCACUUUGGCAUAUUUUCATT against Slc6a15 as the sequence, how does the z-score read?
The z-score was -0.391 (inactive).

With GGAUUAUCCUGGCUUGUUGTT against Rdh12 as the sequence, how does the z-score read?
The z-score was -0.962 (inactive).

For GCUAACGAUAUUUAUCACGTT against Olfr385, which z-score is on record?
Its z-score is -0.474 (inactive).

For GGGCAGAGGCAUUUCUGUATT against Psg23, which z-score is on record?
Its z-score is 1.76 (inactive).

For CCAAGCAUUCGAGUAUGUUTT against Ctsj, which z-score is on record?
Its z-score is 1.07 (inactive).

For GGAACCUAUGGAAGGCGUATT against Ino80b, which z-score is on record?
The z-score was 2.64 (active).

For GCUAUGCUGUUUUAUGUGATT against Synpr, which z-score is on record?
The z-score was 0.212 (inactive).

For GCACAGUACCAUAACGGCUTT against Nampt, which z-score is on record?
The z-score was -2.06 (active).

With GUGACCUCAUCCAGAAAAUTT against Vmn1r190-ps as the sequence, how does the z-score read?
Its z-score is -0.613 (inactive).

Which z-score does the source give for GGUAGUAGGAGUUUCCUACTT against 4933414I15Rik here?
Its z-score is 1.44 (inactive).

Which z-score does the source give for GGAAGGGUAAAUUUAGAAGTT against Arrdc3 here?
Its z-score is 2.83 (active).

For CGGCAUCCAGUCUCAGAUGTT against Coch, which z-score is on record?
The z-score was 1.88 (inactive).

Which z-score does the source give for GCAGAUAAUUUUAACCCUCTT against Inpp5b here?
The z-score was 0.641 (inactive).

For GCUGGGAUGGUAUCGUUUCTT against Ripk2, which z-score is on record?
Its z-score is 0.559 (inactive).

Which z-score does the source give for GCCGUGAUCGACUUGAAUATT against U2af1 here?
Its z-score is 0.763 (inactive).

Which z-score does the source give for GCCCAAAUGAGACUACUUUTT against Ces1e here?
The z-score was -1.24 (inactive).

With GCAGGAACACUGGUUUGAATT against Otud5 as the sequence, how does the z-score read?
The z-score was -0.653 (inactive).

For GGCUUGAAUCACCAACCAGTT against Sgcz, which z-score is on record?
Its z-score is 0.224 (inactive).

Which z-score does the source give for GCUACUAAACAGGGUGUGATT against Gpsm3 here?
Its z-score is -2.42 (active).

For GGGCACACCCAUGAAGACATT against Hnf1a, which z-score is on record?
The z-score was 4.58 (active).

For GGCAGCUUCAGGAACCAAUTT against Krt5, which z-score is on record?
Its z-score is -2 (active).

With GGGCUGGUCAUUUACUAAGTT against Cdh22 as the sequence, how does the z-score read?
Its z-score is 1.32 (inactive).

Which z-score does the source give for GCUCAAUUGUGGAGCAGUCTT against Cd5l here?
The z-score was -0.247 (inactive).

For UCUUACACUUCGUGUUCCATT against Gpr6, which z-score is on record?
Its z-score is 3.12 (active).

For GGAGACUGUGGAUUUAAUUTT against Sult1a1, which z-score is on record?
The z-score was 2.07 (active).

Which z-score does the source give for CGCCGCAGUAUUAAUGGCUTT against Nxph4 here?
Its z-score is 0.225 (inactive).

With GGCGCAGUAUCACAGUCUUTT against Tle1 as the sequence, how does the z-score read?
The z-score was 1.02 (inactive).

With CCACAUCCUGACUACUACATT against Sumo2 as the sequence, how does the z-score read?
Its z-score is -1.14 (inactive).

With CCAGCAUCUACUGUCUGACTT against Sstr1 as the sequence, how does the z-score read?
The z-score was 4.2 (active).

Which z-score does the source give for GGCAUUCCAGAGAAAGCGUTT against F3 here?
Its z-score is -1.33 (inactive).

Which z-score does the source give for GGACACCUGAAGUUAGUUUTT against Ndufaf1 here?
Its z-score is 0.622 (inactive).

With GUUGGCAUAUUUUAUGGCATT against Olfr1033 as the sequence, how does the z-score read?
The z-score was 1.28 (inactive).

With GGAGAGAAAGAACUGGAAATT against Fam78a as the sequence, how does the z-score read?
The z-score was 0.357 (inactive).

Which z-score does the source give for GGCUCUGCUAUUUCUCCUGTT against Olfr17 here?
Its z-score is -1.16 (inactive).

For GCGACUGACACUAACAGAATT against Poc1a, which z-score is on record?
Its z-score is -0.261 (inactive).

For CCAUAUCGAGUACCUCCAATT against Rtn4rl1, which z-score is on record?
Its z-score is -0.522 (inactive).

For GGAUAUGUUUGGUUAUUUCTT against Acbd4, which z-score is on record?
The z-score was -0.0997 (inactive).

Which z-score does the source give for GGAUUUGACCGGCUAAUACTT against Snrnp40 here?
Its z-score is -0.776 (inactive).
